TDP1 cell noCPT: qHTS for Inhibitors of human tyrosyl-DNA phosphodiesterase 1 (TDP1): qHTS in cells in absence of CPT; AID 686978, 2013; hit rate 15% among 420,000; Potency, µM (titrated, usually from 46.2 µM), inactives show at the top dose activity change, negative = growth inhibition, usual class: inhibitors; DT40 Tdp1-/- hTDP1 cells, no CPT, ATP luminescence, 48 h; note: nearly all actives have a fitted effect of over 55% in size
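A cellular qHTS used chicken DT40 cells lacking endogenous Tdp1 but carrying stably transfected human TDP1. Compounds were applied without camptothecin, and cell growth kinetics were judged by ATP-dependent luminescence after ≥48 hr.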
RORg inh: qHTS for inhibitors of ROR gamma transcriptional activity; Nuclear receptor ROR-gamma (Mus musculus), P51450; Drosophila S2 Gal4-RORgamma UAS-luciferase reporter, 20 h; Potency, µM (titrated, usually from 53.6 µM), for the others: at the highest dose activity change, negative = inhibition, usual class: inhibitors; hit rate 5.4% among 310,000; note: nearly all actives have a fitted effect of over 60% in size
Target sequence (P51450 whole entry, looked up, the tested form may be a part): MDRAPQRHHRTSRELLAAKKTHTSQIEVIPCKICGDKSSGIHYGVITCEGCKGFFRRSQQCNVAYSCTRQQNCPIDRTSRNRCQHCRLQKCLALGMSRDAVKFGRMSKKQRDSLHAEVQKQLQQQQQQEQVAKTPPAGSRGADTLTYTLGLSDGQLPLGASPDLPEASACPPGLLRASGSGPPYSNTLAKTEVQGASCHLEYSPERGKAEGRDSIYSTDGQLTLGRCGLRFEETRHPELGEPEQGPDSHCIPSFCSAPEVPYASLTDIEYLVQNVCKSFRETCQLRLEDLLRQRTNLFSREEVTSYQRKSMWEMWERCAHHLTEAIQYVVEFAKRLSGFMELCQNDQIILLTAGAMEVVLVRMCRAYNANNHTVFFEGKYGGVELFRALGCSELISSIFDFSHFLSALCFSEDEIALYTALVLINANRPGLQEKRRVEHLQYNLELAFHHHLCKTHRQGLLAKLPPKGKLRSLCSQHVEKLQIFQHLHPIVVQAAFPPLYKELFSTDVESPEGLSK
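Stable Schneider cell line, Gal4 DNA-binding domain fused to ROR gamma, UAS-luciferase. Cmpd 1 hr RT → CuSO4 700 uM final → 20 hr RT → luciferase reagent 10 min → luminescence.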
TDP1 cell CPT: qHTS for Inhibitors of human tyrosyl-DNA phosphodiesterase 1 (TDP1): qHTS in cells in presence of CPT | chicken DT40 Tdp1-/-;hTDP1 cells + 20 nM CPT, ATP luminescence, 48 h | Potency, µM (doses to about 46.2 µM), for the others: at the top dose activity change, negative = growth inhibition, usual class: inhibitors | hit rate 12% among 420,000 | AID 686979, 2013; note: nearly all actives have a fitted effect of over 55% in size
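Cell growth measured by CellTiter-Glo luminescence after a minimum 48 h, 37 C compound exposure with 20 nM CPT in Tdp1-knockout DT40 cells stably expressing hTDP1, seeded 400/well; qHTS titration format.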
VP16 counter: VP16 counterscreen qHTS for inhibitors of ROR gamma transcriptional activity. Drosophila S2 Gal4-VP16 UAS-luciferase, luminescence, 20 h. Potency, µM (titrated, usually from 53.6 µM), for the others: at the highest dose activity, negative = inhibition, most hits filed as inhibitors. hit rate 3.5% among 310,000;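 note: Gal4-VP16 expression switched on by copper sulfate through the metallothionein promoter; nearly all actives have a fitted effect of over 50% in size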
TDP1 block: qHTS Assay for Inhibitors of Tyrosyl-DNA Phosphodiesterase (TDP1). hit rate 0.28% among 350,000. Tyrosyl-DNA phosphodiesterase 1 (Homo sapiens), Q9NUW8. recombinant TDP1, AlphaScreen DNA substrate cleavage. Potency, µM (doses to about 130 µM), without a hit: top-dose activity change, negative = inhibition, most hits filed as inhibitors. AID 485290, 2010; note: nearly all actives have a fitted effect of over 40% in size
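Enzyme-compound mixtures sat 15 min at room temperature, followed by a 5 min reaction with 15 nM final substrate and 10 min with AlphaScreen beads. Recombinant human Tdp1 was used at 1 nM final.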
Active calls of the source: *; ? = inconclusive; · = no result given; [ ] = dose if it differs, or a comment. Shown are actives, neighbours in structure and some others; about 19% of the full set was active somewhere. Calls come from the whole dose curve; as a rule, active = well fitted curve in the direction sought with a large enough effect; inconclusive = small, poorly fitted or top-dose-only effect, or another doubt; inactive = no such curve, though single readings can be large; an effect the other way counts as inactive or inconclusive. % is set by controls: 0 for no effect and ±100 for the full control effect; potency is the fitted concentration of half-maximal effect.

SMILES | TDP1 cell noCPT | RORg inh | TDP1 cell CPT | VP16 counter | TDP1 block
CCN1CNC(=S)N(c2cccc(C)c2C)C1 | 0.9% | 11.2µM* | -14.4% | ? | 4.8%
COc1ccc(NC(=O)CSc2ncnc3sc(C)cc23)cc1 | -17.3% | 3.5% | -3.7% | 3.5% | 1.0%
O=C(CSc1nnnn1-c1ccccc1)N1N=CCC1c1ccccc1 (centres undefined) | -18.3% | 24.2% | -4.5% | 3.0% | -1.8%
Cc1ccc(C(C)C)c(OCC(=O)NN=C2CCCCCCC2)c1 | ? | ? | ? | ? | 2.6%
CC(C)C(=O)N[C@@H]1c2ccccc2CC[C@@H]1OCc1ccccc1 | -26.6% | · | -29.5% | · | -3.3%[56.1 µM]
CNC(=O)C1=C(C)Nc2nc3ccccc3n2C1c1cccc(OC)c1 (centres undefined) | -19.9% | -1.3% | 4.1% | -1.8% | 6.5%
COc1c(C(=O)Nc2ccc3[nH]c(=O)[nH]c3c2)cc2ccccc2c1Br | ? | -37.7% | ? | ? | 1.2%
CC(=O)Nc1ccccc1N(C)S(=O)(=O)c1ccc(C)cc1 | 23.1µM* | 44.8% | 23.1µM* | ? | -7.8%
CCC(=O)N1CCc2cc(Br)cc(S(=O)(=O)N3CCC(C(=O)NCCCOC(C)C)CC3)c21 | -24.3% | -7.9% | 13.5% | 8.5% | 3.0%
CCCCNC(=S)N(C)/N=C/c1ccc(OCC(=O)Nc2c(C)cc(C)cc2C)c(OC)c1 | 8.2µM* | -1.4%[10 µM] | 13µM* | 3.1% | 0.0%
O=C(Nc1cc(Cl)cc(Cl)c1)N[C@@H]1CC[C@@H](CCNS(=O)(=O)c2cccc(F)c2)O[C@@H]1CO | 16.4µM* | · | ? | · | ·
CCOC(=O)N1CCC(NS(=O)(=O)c2ccc3c(c2)C(C)(C)C(=O)N3C)CC1 | -12.5% | -7.4% | 16.8% | 2.2% | 1.1%
Cc1ccc(NC(=O)Cn2cc(S(=O)(=O)c3ccc(F)cc3)c(=O)c3cc(F)ccc32)cc1 | -36.1% | -4.1% | ? | ? | 2.6%
COc1ccc(S(=O)(=O)Nc2ccc(NC(C)=O)cc2)cc1OC | -14.0% | -1.4% | ? | -16.5% | 6.8%
CN(CC(=O)Nc1ccc(N2CCOCC2)cc1)C(=O)CSc1ccc(Br)cc1 | 14.6µM* | 20.6% | ? | 4.3% | 89.1µM*
FC(F)(F)c1cccc(CNC(=S)Nc2ccccc2)c1 | 16.4µM* | 5.62µM* | ? | -18.2%[10 µM] | 2.7%
CN(C)[C@H]1C(=O)C(C(=O)NCN2CCCC2)=C(O)[C@]2(O)C(=O)C3=C(O)c4c(O)cccc4[C@](C)(O)[C@H]3C[C@H]12 | · | -0.4%[10 µM] | · | -2.6% | 0.199µM*
Clc1ccc(CN2CCC(CNc3ncnc4onc(-c5ccc(Cl)cc5)c34)CC2)cc1 | 23.1µM* | · | ? | · | -1.3%
O=c1c(S(=O)(=O)c2ccc(Cl)cc2)cn(Cc2ccccc2F)c2ccc(F)cc12 | 23.1µM* | ? | ? | 0.1% | 0.6%
Cc1nnc(SCC(=O)NC(=O)NC(C)(C)C)s1 | -11.9% | -2.2% | 19.5% | 5.6% | -2.6%
Cc1ccc(/C=N/n2c(-c3cccnc3)n[nH]c2=S)s1 | -20.2% | 7.08µM* | -0.1% | ? | 5.5%
CCC[N+](C)(C)c1ccc(/C=C/c2ccncc2)cc1 | 0.355µM* | · | 0.355µM* | · | ·
Brc1ccc(-c2ccc(/C=N/Nc3nncc(-c4ccccc4)n3)o2)cc1 | 18.4µM* | 0.891µM* | ? | 1.26µM* | 5.6%
Cc1ccn(CC(=O)N/N=C/c2cc([N+](=O)[O-])ccc2O)n1 | ? | ? | ? | 8.91µM* | 8.0%
COc1cc(/C=C(\C#N)c2nn(CCO)c(N)c2C#N)cc(OC)c1OC | -28.6% | -13.5% | -0.5% | 3.6% | 6.1%
SMILES | TDP1 cell noCPT | RORg inh | TDP1 cell CPT | VP16 counter | TDP1 block
CCN1CCN(c2ccc(NC(=O)COc3ccccc3Cl)cc2)CC1 | 18.4µM* | -2.2% | ? | 0.0% | 2.1%
OCC[C@@H]1C[C@H](O)[C@@H](O)[C@@]2(OCc3cc(Cl)ccc32)O1 | -5.0% | · | -7.6% | · | ·
COC(=O)c1cc(-c2c(C)oc3cc(OC)ccc3c2=O)c(C)o1 | 18.4µM* | 13.7% | 11.6µM* | 0.9% | 3.6%
COCC1CCCN(C(=O)c2cc(COc3ccc(C(C)=O)cc3)on2)C1 (centres undefined) | -28.3% | · | -22.4% | · | ·
N#C/C(=C/c1cccc([N+](=O)[O-])c1)C(=O)Nc1ccccc1O | ? | 32.2% | 3.66µM* | 1.0% | ·
O=[N+]([O-])c1ccccc1/C=C/C=N/n1c(-c2ccccc2)n[nH]c1=S | -10.6% | 6.31µM* | -20.9% | 0.9% | 7.9%
O=C1Nc2ccccc2/C1=C/c1cccnc1 | ? | ? | ? | ? | 1.2%
CN(CC(=O)Nc1cccc(Cl)c1)S(=O)(=O)c1ccc2[nH]c3c(c2c1)CCCC3 | 23.1µM* | · | ? | · | 7.5%
O=C1C(=O)N(CCCc2ccccc2)c2ccccc21 | 1.64µM* | ? | 2.06µM* | 6.9% | ·
CC(C)(C)C1CCc2c(sc(NC(=O)c3ccco3)c2C(N)=O)C1 (centres undefined) | ? | -27.3% | ? | -13.9% | -3.3%
Nc1nc2cc(S(=O)(=O)NC3=NCCCCC3)ccc2s1 | 13µM* | ? | 14.6µM* | ? | 5.0%
Cc1ccc(OCC(=O)NC2CCCCCC2)cc1C | 1.0% | 44.7% | -19.6% | 14.7% | -0.3%
CCOC(=O)c1c(NC(=O)C(NCCN(C)C)c2ccccc2)sc2c1CCCC2 (centres undefined) | 2.06µM* | 3.55µM* | 0.651µM* | 11.2µM* | 1.2%[0.0935 µM]
CN1CCCC(CC2c3ccccc3Sc3ccccc32)C1 (centres undefined) | 8.05µM* | · | ? | · | ·
COc1ccc(C2C(C(=O)Nc3ccc(C)cc3C)=C(C)Nc3nc4ccccc4n32)c(OC)c1 (centres undefined) | ? | · | -16.1% | · | 1.8%
Clc1ccc(/C=C/c2nc3ccccc3[nH]2)c(Cl)c1 | 18.4µM* | ? | 13µM* | 7.08µM* | -4.0%
O=C(C[C@@H]1C=C[C@@H](NC(=O)Nc2cccc(F)c2)[C@@H](CO)O1)NCC1CCCCC1 | -15.6% | · | -2.6% | · | ·
Nc1ncn([C@H]2C[C@H](O)[C@@H](CO)O2)c(=O)n1 | 0.103µM* | · | 0.0411µM* | · | ·
CCC1Oc2ccc(C)cc2N(CC(=O)NCc2cccc(OC)c2)C1=O (centres undefined) | 10.3µM* | ? | ? | 22.4µM* | 5.9%
